The campaign covered roughly 220,000 compounds. About 920 (0.42%) were called active. This is one part of a sample in which actives are shown more often than they occur. A number with no mark means an inactive call. Cut-off read from the data, not from the text of the source: active = inhibition above about 15%; inactive = the rest.
Each molecule was assayed against Transitional endoplasmic reticulum ATPase (Homo sapiens) (UniProt P55072) (assay: inhibitors of human p97 ATPase, primary screen, biochemical (AID 1481;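 note: 0% = DMSO vehicle and 100% = wells lacking enzyme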)). Details: recombinant p97 ATPase, Kinase-Glo ATP luminescence, 3 h; at 8 µM; stronger effect = higher value.
Transitional endoplasmic reticulum ATPase (Homo sapiens), sequence (P55072 whole entry, looked up): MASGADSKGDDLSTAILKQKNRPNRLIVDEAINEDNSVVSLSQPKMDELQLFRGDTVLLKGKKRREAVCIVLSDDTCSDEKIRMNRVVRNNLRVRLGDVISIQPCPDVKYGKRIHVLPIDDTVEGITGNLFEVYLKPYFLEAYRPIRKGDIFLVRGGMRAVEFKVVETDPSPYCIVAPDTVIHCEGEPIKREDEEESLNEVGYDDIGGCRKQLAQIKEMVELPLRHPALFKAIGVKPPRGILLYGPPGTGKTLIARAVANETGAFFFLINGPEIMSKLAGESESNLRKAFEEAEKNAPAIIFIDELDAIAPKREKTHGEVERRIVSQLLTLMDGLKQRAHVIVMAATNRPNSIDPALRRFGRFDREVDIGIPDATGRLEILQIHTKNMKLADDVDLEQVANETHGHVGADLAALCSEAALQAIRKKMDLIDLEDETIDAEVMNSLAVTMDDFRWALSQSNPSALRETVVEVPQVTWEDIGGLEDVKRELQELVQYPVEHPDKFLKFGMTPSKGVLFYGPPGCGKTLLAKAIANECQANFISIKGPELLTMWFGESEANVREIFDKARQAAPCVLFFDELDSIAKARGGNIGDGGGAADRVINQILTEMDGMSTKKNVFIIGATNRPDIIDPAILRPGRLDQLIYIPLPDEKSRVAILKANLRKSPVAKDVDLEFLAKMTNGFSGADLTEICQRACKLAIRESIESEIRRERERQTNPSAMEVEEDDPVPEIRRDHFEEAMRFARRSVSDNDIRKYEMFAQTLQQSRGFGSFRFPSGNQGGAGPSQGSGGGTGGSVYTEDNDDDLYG
Work on OCCNc1nc2ccccc2n1-c1ncnc2sc3c(c12)CCC3 yielded an inhibition of -5.39%.
O=C(OCC1O[C@@H](OC(=O)c2cc(O)c(O)c(O)c2)[C@@H](OC(=O)c2cc(O)c(O)c(O)c2)[C@@H](OC(=O)c2cc(O)c(O)c(O)c2)[C@@H]1OC(=O)c1cc(O)c(O)c(O)c1)c1cc(O)c(O)c(O)c1 (stereo partly specified) was tested, and the inhibition was 67% (active).
Work on CCC(=O)OCCNc1nc(-c2ccccc2)nc2ccccc12 yielded an inhibition of 4.18%.
With C/C=N/N(c1ccccc1)c1ccccc1 the inhibition was 0.39%.
O=C(Nc1ccc2c(c1)OCCO2)C(c1ccc(F)cc1)N1CCCCC1 (stereo unspecified) gave an inhibition of -0.16%.
Cc1cc(C)c2cc(CN(Cc3cccs3)Cc3nnnn3CC3CCCO3)c(=O)[nH]c2c1 (stereo unspecified) showed an inhibition of -6.18%.
Nc1nc(SCC(=O)NN(c2ccccc2)c2ccccc2)n[nH]1 gave an inhibition of -5.25%.
NC(N)=N/N=C/c1ccc(Cl)c([N+](=O)[O-])c1 showed an inhibition of 4.25%.
CCc1nc2sc3c(Cl)ncnc3c2c2c1CCCC2 showed an inhibition of 6.87%.
With CCOC(=O)c1ccccc1C(=O)N1CCOCCOCCOCC1 the inhibition was -4.13%.
Work on Cc1cc(C)cc(NC(=O)N(C)Cc2ccccc2)c1 yielded an inhibition of -0.6%.
For Nc1nnnn1/N=C/c1cc([N+](=O)[O-])ccc1O, the inhibition was 1.03%.
For COc1ccccc1N1CC(O)=C(c2nc3ccccc3s2)C1=N, the inhibition was 6.21%.
Cc1ccccc1Nc1c(-c2ccccc2)nc2ncccn12 showed an inhibition of 4.55%.
Work on O=C(c1nnc(-c2ccc(Cl)cc2)o1)C1CCCC1 yielded an inhibition of -6.78%.
For Nc1ccc2nc3c(=O)[nH]c(=S)[nH]c3nc2c1, the inhibition was 39.2% (active).
CCOc1c(CNCc2ccc(C(=O)O)cc2)cccc1OC showed an inhibition of 3.61%.
CCOC(=O)N1CCC(NC(=O)COc2cc(=O)n(C)c3ccccc23)CC1 showed an inhibition of -0.15%.
CN1C(=O)C(CC(=O)Nc2ccccc2)S/C1=N/c1nccs1 (stereo unspecified) was tested, and the inhibition was 6.76%.
In the case of COc1cc(OC)c(C(=O)Nc2ccccc2-c2ccccc2)cc1OC, the inhibition is reported as 0.92%.
Molecule CC(NC(=S)Nc1ccc(S(N)(=O)=O)cc1)c1ccc2c(c1)OCO2 (stereo unspecified) has an inhibition of 0.42%.
Cc1cc(C)c(C#N)c(N2CCC(C(N)=O)CC2)n1 gave an inhibition of 3.21%.
For Cc1ccccc1OCCC(=O)Nc1c(C)n(C)n(-c2ccccc2)c1=O, the inhibition was 3.48%.
NC(=O)Cc1ccc2c(c1)[nH]c1ccccc12 was tested, and the inhibition was 2.82%.
Work on C/C(CC(=O)Nc1ccc(Cl)cc1)=N\NC(=O)C(=O)NCCO yielded an inhibition of 2.21%.
Molecule CCN(c1ccccc1)S(=O)(=O)c1ccc(NC(=O)C(C)(C)C)cc1 has an inhibition of 0.99%.
With COc1ccc(-c2cc(-c3ccc(N)cc3)nc(N)c2C#N)cc1OC the inhibition was 18.6% (active).
O=S(=O)(Cc1ccccc1)c1nc2ccccc2n1Cc1ccccn1 was tested, and the inhibition was 2.46%.
COc1ccccc1CNC(=O)COc1ccc(C)nc1[N+](=O)[O-] was tested, and the inhibition was 0.97%.
In the case of Cc1cc(C)c2cc(CN(Cc3nnnn3Cc3ccc(F)cc3)C3CCCC3)c(=O)[nH]c2c1, the inhibition is reported as 28.6% (active).
With Cc1[nH][nH]c(=O)c1C(c1ccc(-c2ccc(Cl)cc2)o1)c1c(C)[nH][nH]c1=O the inhibition was 18.4% (active).
In the case of C=CCn1c(N)c(S(=O)(=O)c2cccs2)c2nc3ccccc3nc21, the inhibition is reported as 6.58%.
For O=C(CC1N=C2c3ccccc3N=C(SCc3ccccc3Cl)N2C1=O)NCc1ccco1 (stereo unspecified), the inhibition was 2.64%.
Cc1ccc(C(=O)N/C(=C/c2cccs2)C(=O)N2CCCCC2)cc1 showed an inhibition of 1.51%.
In the case of O=C(/C=C/c1ccc(Cl)c([N+](=O)[O-])c1)c1cccnc1, the inhibition is reported as -0.11%.
For COc1ccc(NC(=S)Nc2ccccc2Cl)cn1, the inhibition was 2.95%.
With S=c1[nH]nc(-c2ccc(Cl)cc2)n1CC1CCCO1 (stereo unspecified) the inhibition was -0.03%.
For CN1CCN(/N=C2/C(=O)Nc3ccc([N+](=O)[O-])cc32)CC1, the inhibition was -0.51%.
CCOC(=O)c1nnn(-c2nc(OC)nc(N(C)C)n2)c1-c1ccccc1 gave an inhibition of -0.37%.
O=C1N=C(N2CCc3ccccc3C2)S/C1=C\c1ccc(O)cc1 showed an inhibition of 0.81%.
For CCN1CCc2nc(NC(=O)c3cc(F)c(F)cc3Cl)sc2C1, the inhibition was 4.45%.
Molecule O=C(N/N=C/c1sc(N2CCCCC2)nc1-c1cccs1)c1cccnc1 has an inhibition of -2.01%.
With Cc1ccc(S(=O)(=O)CC(=O)Nc2c(C)n(C)n(-c3ccccc3)c2=O)cc1 the inhibition was 0.73%.
With Cn1cccc1/C=N/NC(=O)CNc1cccc2ccccc12 the inhibition was 3.45%.
For COc1ccccc1N1CCN(C(=O)C(=O)N/N=C/c2ccccc2F)CC1, the inhibition was 0.1%.
Cc1cc(C)c2c(n1)nn1c(-n3ccnc3)cc(C)nc21 was tested, and the inhibition was 31.7% (active).
CCCCN1C(=O)/C(=C/C=C2/C=Cc3ccccc3N2CC)SC1=S gave an inhibition of 6.25%.
Work on CCOc1ccc(/C=N/Nc2nncc(-c3ccccc3)n2)cc1OC yielded an inhibition of 0.88%.
In the case of Cc1cc(C(=O)NNC(=O)c2cccc(S(=O)(=O)N3CCOCC3)c2)c2ccccc2n1, the inhibition is reported as -3.18%.
Cc1no[n+]([O-])c1COc1ccccc1/C=C1\NC(=S)NC1=O was tested, and the inhibition was 36% (active).
COc1ccc(C(C(=O)NC2CCCCC2)N(C(=O)CCl)c2ccccc2Cl)cc1 (stereo unspecified) gave an inhibition of -0.41%.
For Cc1ccc2c(c1)NCC(C(=O)NC1CCC(C)CC1)O2 (stereo unspecified), the inhibition was 18.4% (active).
Work on Cc1cc(C)c2c(n1)nn1c(N3CCOCC3)cc(C)nc21 yielded an inhibition of 5.86%.
For CCOC(=O)c1cc2c(nc1NC(=S)Nc1ccccc1)CC(C)(CC)OC2 (stereo unspecified), the inhibition was -6.73%.
For Nn1c(SCC(=O)Nc2nccs2)nncc1=O, the inhibition was 3.78%.
With CS(=O)(=O)N1CCC(C(=O)N2CCN(c3ccccc3)CC2)CC1 the inhibition was 1.55%.
Work on CC1CCC(NC(=O)C2c3ccccc3C(=O)N2Cc2ccc3c(c2)OCO3)CC1 (stereo unspecified) yielded an inhibition of -6.03%.
COc1nc(N(C)C)nc(N2CC(=O)N(CCNS(=O)(=O)c3ccc(C)cc3)C2=N)n1 was tested, and the inhibition was 5.1%.
COC(=O)Cn1nc(-c2ccccc2)c2cc(Cl)ccc21 was tested, and the inhibition was -5.36%.
In the case of N#CC1=C(N)Oc2n[nH]c(CSc3ccccc3)c2C12C(=O)Nc1ccccc12 (stereo unspecified), the inhibition is reported as 7.12%.
In the case of O=C(NNC(=S)Nc1ccccc1)c1cccc(S(=O)(=O)N2CCOCC2)c1, the inhibition is reported as 15.6% (active).
Work on C#CCOCCOCCOCCNc1nc(N2CCN(C(=O)[C@H](CCCCN)n3cc([C@@H](N)C(C)CC)nn3)CC2)nc(N2CCN(C(=O)[C@H](Cc3ccc(O)cc3)n3cc([C@@H](N)C(C)CC)nn3)CC2)n1 (stereo partly specified) yielded an inhibition of 13.3%.
Cc1ccc2nc(-c3ccc(NC(=O)c4cccnc4)cc3)oc2c1 was tested, and the inhibition was -7.59%.
For CSc1ccccc1NC(=O)CN(C)CC(=O)Nc1cccc(Br)c1, the inhibition was -6.18%.
O=C(NCCc1ccccn1)c1cccnc1Oc1ccc(Cl)cc1 was tested, and the inhibition was -3.2%.
With O=[N+]([O-])c1cc([N+](=O)[O-])c2cccnc2c1O the inhibition was -0.5%.
CCOc1ccc(C(c2c(C)[nH][nH]c2=O)c2c(C)[nH][nH]c2=O)cc1OCC gave an inhibition of -3.3%.
Molecule COc1ccccc1-n1c(SCC(=O)O)nc2sc3c(c2c1=O)CCC3 has an inhibition of -1.29%.
COCC(C)OC(=O)c1c(N)n(CCCN2CCOCC2)c2nc3ccccc3nc12 (stereo unspecified) was tested, and the inhibition was 4.25%.
COc1cccc(NC(=S)C(C#N)=C2N(C)c3ccccc3N2C)c1 gave an inhibition of 4.23%.
With O=C(/C=C/c1ccc(Cl)c([N+](=O)[O-])c1)c1ccc(O)cc1 the inhibition was 19.3% (active).
For COc1ccc(CCNC(=O)CCCCn2c(=O)[nH]c3ccccc3c2=O)cc1OC, the inhibition was 4.64%.
In the case of O=C(C1=C(O)C(=O)N(CCOCCO)C1c1ccccn1)c1cccs1 (stereo unspecified), the inhibition is reported as 2.8%.
CCOC(=O)CCCN1CC(O)=C(c2nc3ccccc3s2)C1=N gave an inhibition of -8.77%.
Work on CCCc1nc2c(c(=O)c3ccccc3n2C)c(=O)n1-c1cc(C)cc(C)c1 yielded an inhibition of 1.03%.
O=C(COc1ccc(/C=N/NS(=O)(=O)c2ccccc2)cc1)NCCc1ccccc1 gave an inhibition of 0.13%.
Molecule S=C(Cc1ccc(Cl)cc1)N1CCOCC1 has an inhibition of -3.61%.
COc1ccccc1CNC(=O)Cn1c(=O)oc2cc(Cl)ccc21 was tested, and the inhibition was -2.55%.
For Cc1cc(C)c2c(n1)nn1c(N3CCN(c4cccc(Cl)c4)CC3)cc(C)nc21, the inhibition was -0.34%.
For NC(N)=N/N=C/c1ccc(OCc2ccc(Cl)cc2Cl)cc1, the inhibition was 17.6% (active).
O=C(CSC1=Nc2ccccc2C2=NC(CC(=O)NCc3ccco3)C(=O)N12)NCc1ccco1 (stereo unspecified) gave an inhibition of 2.33%.
CC(=O)N1CCc2cc(Br)cc(S(=O)(=O)CCC(=O)Nc3c(C)n(C)n(-c4ccccc4)c3=O)c21 was tested, and the inhibition was 16.1% (active).
CCOc1nc(OCC)nc(-n2cc(-c3ccccc3)nn2)n1 was tested, and the inhibition was 24.2% (active).
In the case of O=C(CCCn1c(=O)[nH]c2cc(Cl)ccc2c1=O)NCCN1CCN(c2ccccc2)CC1, the inhibition is reported as 1.79%.
With C#CCOCCOCCOCCNc1nc(N2CCN(C(=O)C(Cc3ccc(O)cc3)n3cc(C(N)CC(C)C)nn3)CC2)nc(N2CCN(C(=O)C(Cc3ccc(O)cc3)n3cc(C(N)C(C)CC)nn3)CC2)n1 (stereo unspecified) the inhibition was 14.7% (active).
In the case of O=C(Nc1ccccc1Cl)/C(Cl)=C(\Cl)S(=O)c1ccccc1 (stereo unspecified), the inhibition is reported as 20% (active).
CN(C)c1ccc(/C=C/C(=O)c2ccc(O)cc2)cc1[N+](=O)[O-] was tested, and the inhibition was 0.06%.
In the case of COc1ccc(C(C(=O)NC2CCCCC2)N(C(=O)Cc2c[nH]c3ccccc23)c2ccccc2)cc1OC (stereo unspecified), the inhibition is reported as 14.6% (active).
With COc1ccc(CS(=O)/C(Cl)=C(/Cl)C(=O)Nc2ccc(OC)nc2)cc1 (stereo unspecified) the inhibition was 22% (active).
CC(NCc1ccccc1OC1CCCC1)c1ccccc1 (stereo unspecified) showed an inhibition of 2.88%.
For COc1ccccc1NC(=O)c1cc(Cl)nc2ccccc12, the inhibition was 5.78%.
For CCN1C(=O)/C(=c2\s/c(=C3\Sc4ccccc4N3C)c(=O)n2C)N(C)C1=S, the inhibition was 2.09%.
Molecule CCc1ccccc1NC(=O)CN(c1ccc(OC)cc1OC)S(=O)(=O)c1ccccc1[N+](=O)[O-] has an inhibition of 0.37%.
With Oc1c(C=Nc2cccc3nsnc23)ccc2ccccc12 the inhibition was 40.4% (active).
Work on Cn1c(N)cc(-c2ccc(F)cc2)c(C#N)c1=O yielded an inhibition of -2.35%.
With Cc1ccc(C(=O)NC2CC(C)(C)NC(C)(C)C2)c(C)c1 the inhibition was -2.82%.
